The panel holds about 79,000 compounds, 15% with a hit somewhere; the sample as a whole holds those more often. Unmarked numbers belong to inactive results. Activity calls are given as the source filed them. No stated cut-off is given here; in the data, active means growth inhibition above about 70%; inactive means the rest. Where a SMILES comes first, the peptide text is derived from it. The star is where a group is joined. Cbz = O=C(OCc1ccccc1)*
Columns and labels:
[1] = NCI Yeast Anticancer Drug Screen. Data for the rad50 strain (AID 155);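 further: 0% = growth of vehicle-only cultures of the same strain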; conditions: S. cerevisiae rad50 strain growth inhibition, active compounds read high
Method in brief: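 Compounds were tested on a yeast strain with an engineered DNA damage repair alteration; the reported value is growth inhibition normalised to vehicle treatment.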

[2] = NCI Yeast Anticancer Drug Screen. Data for the mec2-1 strain (AID 157); conditions: S. cerevisiae mec2-1 strain, active compounds read high
Method in brief: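 Yeast mec2-1 mutant treated with compound. Readout: growth inhibition vs vehicle controls.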

[3] = NCI Yeast Anticancer Drug Screen. Data for the sgs1 mgt1 strain (AID 161);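 further: 0% = growth of cultures given vehicle only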; conditions: S. cerevisiae sgs1 mgt1 strain, active compounds read high
Method in brief: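 Test agents were incubated with a DNA-repair-mutant yeast strain. Growth was then read and compared against vehicle-treated controls.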

[4] = NCI Yeast Anticancer Drug Screen. Data for the cln2 rad14 strain (AID 165);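 further: 0% = growth equal to vehicle treated cultures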; conditions: S. cerevisiae cln2 rad14 strain, active compounds read high
Method in brief: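 cln2 rad14 yeast strain; compound exposure; growth inhibition read vs vehicle controls.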

[5] = NCI Yeast Anticancer Drug Screen. Data for the bub3 strain (AID 167); conditions: S. cerevisiae bub3 mutant strain, active compounds read high
Method in brief: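 Growth of a checkpoint-deficient yeast mutant is measured after compound exposure. Values represent inhibition relative to vehicle.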

[6] = NCI Yeast Anticancer Drug Screen. Data for the mlh1 rad18 strain (AID 175); conditions: S. cerevisiae mlh1 rad18 strain growth inhibition, active compounds read high
Method in brief: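 Yeast w/ defined DNA-repair lesions; compound exposure; growth vs vehicle controls → % inhibition.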

[7] = at 5.0 µM (retest, dose inferred, filed as 0.5)
[8] = at 50.0 µM (retest, dose inferred, filed as 5.0)

SMILES | growth inhibition [1, 7] | growth inhibition [1, 8] | growth inhibition ([1]; at 50.0 µM) | growth inhibition [2, 7] | growth inhibition [2, 8] | growth inhibition ([2]; at 50.0 µM) | growth inhibition [3, 7] | growth inhibition [3, 8] | growth inhibition ([3]; at 50.0 µM) | growth inhibition [4, 7] | growth inhibition [4, 8] | growth inhibition ([4]; at 50.0 µM) | growth inhibition [5, 7] | growth inhibition [5, 8] | growth inhibition ([5]; at 50.0 µM) | growth inhibition [6, 7] | growth inhibition [6, 8] | growth inhibition ([6]; at 50.0 µM)
CC(=O)N(C(C)=O)C1=C2c3ccccc3N(S(=O)(=O)c3ccccc3)C2n2c(=O)n(-c3ccccc3)c(=O)n2C1 (configuration not stated) | 11% | 64% | 69.9% | -5% | 46% | 46.8% | -1% | 66% | 75.7% (active) | -26% | 61% | 63.7% | 0% | 56% | 58.6% | -10% | 35% | 55.7%
CN(C)c1nc(N(C)C)sc(=O)n1 | 0% | 91% (active) | 85% (active) | -4% | 28% | 25.8% | 2% | 78% (active) | 69% | 8% | 26% | 1.5% | -10% | 37% | -3.6% | 9% | 86% (active) | 76.3% (active)
Cc1cc(Nc2ccc(O)c(CN3CCN(Cc4cc(Nc5cc(C)nc(N)n5)ccc4O)CC3)c2)nc(N)n1 | 8% | 95% (active) | 97.5% (active) | 6% | 96% (active) | 96.9% (active) | 5% | 96% (active) | 97.5% (active) | 12% | 94% (active) | 89.7% (active) | 9% | 95% (active) | 95.4% (active) | 7% | 97% (active) | 97.5% (active)
Cn1cc(NC(=O)Nc2cc(C(=O)Nc3cc(C(=O)Nc4cc(S(=O)(=O)O)c5cc(S(=O)(=O)O)cc(S(=O)(=O)O)c5c4)n(C)c3)n(C)c2)cc1C(=O)Nc1cc(C(=O)Nc2cc(S(=O)(=O)O)c3cc(S(=O)(=O)O)cc(S(=O)(=O)O)c3c2)n(C)c1 | 35% | 90% (active) | 86% (active) | 20% | 80% (active) | 66.8% | 21% | 77% (active) | 64.2% | 32% | 48% | 60.5% | 30% | 92% (active) | 77.5% (active) | 26% | 83% (active) | 87% (active)
CSc1nc2ccccc2s1 | -5% | 8% | 24.1% | -2% | 3% | 23.3% | -1% | 4% | -19.4% | 4% | 0% | 43.9% | -3% | -1% | -8.3% | -3% | 5% | 4.2%
COc1ccc(OCC(O)CN2CCN(c3cccc(Cl)c3)CC2)cc1 (configuration not stated) | -2% | -3% | 72.5% (active) | 15% | 28% | 37.6% | 1% | 23% | 95.5% (active) | -6% | -7% | 33.6% | -4% | 8% | 42.6% | 20% | 31% | 69.9%
O=C(Nc1ccccc1)c1cccc2ccccc12 | 2% | -8% | 67.7% | 4% | -1% | 48% | 6% | -4% | 55.1% | 1% | -6% | 24.1% | -18% | 0% | 51% | -15% | 7% | 70.8% (active)
S=C(Nc1ccc2cn[nH]c2c1)Nc1ccc2cn[nH]c2c1 | 7% | 46% | 79.1% (active) | 16% | 0% | -12.9% | -5% | 5% | 30.9% | -25% | 2% | -1.15% | 7% | 1% | 40% | 2% | 17% | 41.9%
CCN(CC)CCCCSc1ccc([N+](=O)[O-])cc1[N+](=O)[O-] | 27% | 45% | 77.6% (active) | 32% | 36% | 45.4% | 32% | 68% | 72.8% (active) | 43% | 43% | 59.3% | 30% | 47% | 65.8% | 23% | 44% | 71.9% (active)
OC(c1cc(-c2ccccc2)nc2cc(Cl)ccc12)C1CCCCN1 (configuration not stated) | -2% | -3% | 8.7% | -3% | 3% | 26.1% | -1% | -2% | 37% | -5% | -4% | 15% | -2% | -5% | 75% (active) | -2% | -3% | 53.6%
O=C(NC(Cc1ccc(O)cc1)C(=O)NC(Cc1ccccc1)C(=O)O)OCc1ccccc1 (stereo not drawn) (Cbz-Tyr-Phe-OH; configuration not given here) | -6% | -1% | -17.3% | 29% | -1% | 5.85% | -2% | 0% | 34.1% | 1% | 1% | -36.5% | -5% | -3% | -4.3% | -2% | -1% | -0.6%
Oc1ccc(O)c2c(O)c3ccccc3c(O)c12 | 24% | 86% (active) | 76.7% (active) | 15% | 77% (active) | 50.4% | 10% | 85% (active) | 80.5% (active) | 15% | 58% | 30.9% | 3% | 82% (active) | 65.7% | 20% | 94% (active) | 78.9% (active)
Cc1cc(Cl)c2cc(Cc3ccc(Br)cc3)ccc2n1 | -3% | 10% | 16.5% | -10% | 20% | 36% | 11% | 37% | 43.9% | 1% | -1% | 50.6% | 4% | 12% | 37.6% | 15% | 15% | 55.9%
CC(=O)C(C(=N)C#N)C(=O)Nc1ccccc1 (configuration not stated) | 1% | 10% | -6.9% | 2% | -12% | -34.5% | -8% | 7% | -22.7% | -14% | -2% | 33.6% | 6% | -2% | -44% | 0% | 6% | -15.2%
OC(CN1CCc2ccccc2C1)c1ccc2ccccc2c1 (configuration not stated) | 23% | 64% | 86.5% (active) | 18% | 58% | 50.5% | 34% | 86% (active) | 88.5% (active) | 26% | 58% | 68.3% | 36% | 93% (active) | 94.6% (active) | 25% | 82% (active) | 45.3%
O=C1NC(c2ccccc2)(c2ccccc2)C(=O)N1SC(Cl)(Cl)Cl | 98% (active) | 98% (active) | 90.3% (active) | 100% (active) | 99% (active) | 89.3% (active) | 99% (active) | 99% (active) | 90.8% (active) | 99% (active) | 99% (active) | 89.7% (active) | 99% (active) | 98% (active) | 88.5% (active) | 98% (active) | 99% (active) | 87.2% (active)
CN(C)CC1CCc2ccc3ccccc3c2C1=O (configuration not stated) | 9% | 34% | 25.9% | -13% | 27% | 31.6% | 16% | 48% | 56.4% | 6% | 29% | 7.95% | 10% | 63% | 48.8% | 29% | 65% | 15.4%
CCCCCCCCCCN1CCN(C(=O)OCC)CC1 | 51% | 68% | 95% (active) | 54% | 77% (active) | 72.2% (active) | 67% | 97% (active) | 94.7% (active) | 58% | 67% | 90.7% (active) | 62% | 80% (active) | 95.8% (active) | 79% (active) | 91% (active) | 89.2% (active)
S=C(NCCc1ccccn1)N/N=C/c1ccccn1 | 10% | 99% (active) | 76.5% (active) | -1% | 99% (active) | 84.9% (active) | 7% | 98% (active) | 88.3% (active) | -3% | 97% (active) | 89.8% (active) | -17% | 99% (active) | 90.4% (active) | 28% | 99% (active) | 91.5% (active)

— PubChem BioAssay (NCI)
